Compound activity from PubChem BioAssay.
BoNT-A LC inh2: inhibitors of Botulinum neurotoxin A light chain protease. actives 0.17% (n = 360,000). AID 588499. inhibition, % at 10 µM. multiplex microsphere protease substrate cleavage, flow cytometry; note: plate controls were buffer without enzyme for full effect and enzyme alone for no effect
DUSP3 inh: inhibitors of human VHR1 phosphatase (DUSP3) | P51452 | recombinant VHR phosphatase, pNPP absorbance | inhibition, % at 13.3 µM | actives 0.52% (n = 290,000); in the data active = inhibition above about 50%
Target sequence (P51452 whole entry, looked up): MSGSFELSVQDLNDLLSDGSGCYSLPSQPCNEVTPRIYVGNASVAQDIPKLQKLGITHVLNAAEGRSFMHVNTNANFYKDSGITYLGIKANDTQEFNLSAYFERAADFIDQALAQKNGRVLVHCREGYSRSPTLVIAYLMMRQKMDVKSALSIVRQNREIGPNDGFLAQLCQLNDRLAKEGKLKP
BoNT F protease: blocks Botulinum neurotoxin F light chain protease. Multiplex microsphere protease cleavage assay, flow cytometry. inhibition, % at 10 µM. actives 0.22% (n = 360,000). AID 588497; in the data active = inhibition above about 35%, passing the limit was not always enough; inconclusive = no clear call, values can overlap the other calls; note: plate controls were buffer without enzyme for full effect and enzyme alone for no effect
Bead autofluor: flagged as autofluorescent in microsphere protease counterscreen; fluorescence intensity (test concentration not listed); AID 624483; compound autofluorescence counterscreen, microsphere flow cytometry; hits give high values; actives 3.1% (n = 360,000); in the data active = fluorescence intensity above about 16000; inconclusive = no clear call, values can overlap the other calls
SARS 3CLpro inh-1: SARS-CoV 3CLpro protease inhibition; recombinant SARS-CoV 3CLpro, quenched FRET peptide cleavage; inhibition, % at 6 µM; actives 0.14% (n = 290,000); AID 1706; in the data active = inhibition above about 12%
Anthrax LF inh2: anthrax lethal factor protease inhibition; P15917; multiplex microsphere protease cleavage assay, LF; inhibition, % at 10 µM; actives 0.12% (n = 360,000); AID 588501; note: plate controls were buffer without enzyme for full effect and enzyme alone for no effect
SARS 3CLpro inh-2: SARS 3CLpro inhibition, confirmation assay | shares compounds with SARS 3CLpro inh-1 | QFRET protease activity assay | inhibition, % at 6 µM | actives 36% (n = 380) | AID 1879; in the data active = inhibition above about 13%
The depositor's hits bear a star; ? = inconclusive; . = no result shown; ! = not active in a repeat. Hits are enriched below; roughly 3.9% of the tested compounds scored in any of these assays. Cut-off read from the data, not from the text of the source, unless noted: active = inhibition above about 30%; inconclusive = no clear call, values can overlap the other calls; inactive = below that.

SMILES	BoNT-A LC inh2	DUSP3 inh	BoNT F protease	Bead autofluor	SARS 3CLpro inh-1	Anthrax LF inh2	SARS 3CLpro inh-2
COc1ccccc1-c1nc(SCC(=O)N2CCC(C(N)=O)CC2)n[nH]1	-1	.	3	4122	.	-1	.
COc1cc(NS(=O)(=O)c2ccc(NC(=S)NC(=O)c3ccc(F)cc3)cc2)nc(OC)n1	-6	12	-1	3744	12*	-8	6
C[C@@H]1NC(=O)c2cc([N+](=O)[O-])cc(I)c2NCCCC[C@@H](C(N)=O)NC(=O)[C@H](CC(N)=O)NC1=O	.	8	.	.	14*	.	6
O=C(NCc1ccco1)C(c1ccco1)N(Cc1cccs1)C(=O)Cn1nnc2ccccc21 (configuration not stated)	0	-14	1	4148	14*	-2	10
O=C(Nc1cnn(Cc2ccc(Cl)cc2Cl)c1)c1cc(-c2cccs2)on1	0	23	-9	8281	-6	1	.
CCCCCCOc1ccc(-c2ccc(C#N)cn2)cc1	0	-1	-6	4023	5	-2	.
COc1ccccc1/C=C1\SC(=S)N(CCC(=O)NNC(=O)c2ccccc2OC)C1=O	-6	21	-13	4206	14*	-2	0
Cc1ccc(/C=N\NC(=O)COc2ccc(C)cc2[N+](=O)[O-])cc1	1	12	-4	4392	5	4	.
CCC(C)c1ccc(N(C(=O)c2ccco2)C(C(=O)NC2CCCC2)c2cccnc2)cc1 (configuration not stated)	4	1	-8	3755	75*	4	75*
CC(C)OP(=O)(OC(C)C)C1(NS(=O)(=O)c2ccc(Cl)cc2)C=C(Cl)C(=O)C(Cl)=C1	.	6	.	.	17*	.	11
O=C(O)/C=C/c1cccc2c1OCCO2	0	21	-2	4816	-2	-2	.
Cn1cc(S(=O)(=O)c2ccccc2)n(C)c1=O	0	26	2	4052	11	-4	.
CCC(C(=O)NC1CCCC1)N(C(=O)Cn1nnc(-c2ccc(OC)c(OC)c2)n1)C1CCCCC1 (configuration not stated)	0	16	1	16428*	1	1	.
O=C(COc1ccc(S(=O)(=O)N2CCOCC2)cc1)Nc1ccccc1Cl	1	45	-1	5771	-2	2	.
NC(=O)CCn1c(C(=O)c2cccc([N+](=O)[O-])c2)c2ccccc2[n+]1[O-]	0	29	3	3707	26*	0	26*
O=S(=O)(NCC(c1cccs1)N1CCc2ccccc2C1)c1ccccc1 (configuration not stated)	-3	.	-5	5590	.	0	.
C/C(=N/NC(=O)c1cnccn1)c1ccncc1	0	20	-6	4710	1	1	.
Cc1ccc(S(=O)(=O)N2CCN(CC(=O)NC3CCCc4ccccc43)CC2)cc1C (configuration not stated)	0	18	6	21955*!	-2	0	.
CCn1cc(C(=O)NC(=S)Nc2ccccc2[N+](=O)[O-])cn1	0	-9	3	6115	13*	6	-5
Cc1ccc(SC2=C(Sc3ccc(C)cc3)C(=O)c3ccccc3C2=O)cc1	-2	5	?	3959	6	-2	5
Cc1ccc(-c2nnc(SCC(=O)OC(C)C)n2N)cc1	1	3	3	9130	2	5	.
COc1cccc(C(C(=O)NCC2CCCO2)N(C(=O)Cn2nnc3ccccc32)c2ccc(NC(C)=O)cc2)c1 (configuration not stated)	-3	28	-19	3758	31*	-2	34*
CCCCN(C)C(=O)c1ccc(Nc2nc(C(N)Cc3ccc(C(F)(F)F)cc3)cs2)nc1 (configuration not stated)	-1	.	-20	3653	.	-6	.
CCN(CC)C(=O)Cn1cc(/C=C2\C(=O)NC(=O)N(c3ccccc3F)C2=O)c2ccccc21	-3	16	1	3074	17*	1	23*
CC(=NCCC1=CCCCC1)c1c(O)n(C)c(=O)n(C)c1=O	0	3	0	23048*	1	1	.
O=C(C/C=N\OCc1ccc(Cl)cc1Cl)Nc1ccccc1	0	20	-2	3504	3	0	.
O=C(/C=C/c1ccccc1Cl)Nc1cccnc1	-1	22	-14	3124	16*	2	21*
Cc1ccc(Cl)c(OCCN2CCc3ccccc3C2)c1	3	5	11	3297	-2	8	.
